Test results as given in PubChem BioAssay (NCATS).
Records with an inconclusive call do not appear. Active and inactive are the calls of the source. Unless noted, the call rests on the fitted dose curve; in most records, active means well fitted curve in either direction with a large enough effect (not every such curve was filed as active); inconclusive means small, poorly fitted or top-dose-only effect, or another doubt; inactive means flat fitted curve, though single readings scatter.

Tests used:
[1] = molecular target: Lysosomal acid glucosylceramidase (Homo sapiens) (UniProt P04062); experiment: Glucocerebrosidase-p2 (AID 348; in the data active means potency below about 10 µM; further: potency means the concentration at half of the fitted maximal effect); conditions: purified GBA, blue fluorogenic substrate, 40 min
Procedure, shortened: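 Compounds titrated from 0.6 nM upwards against 0.2 nM enzyme in pH 5.9 citric acid/KH2PO4, taurocholate, tween-20; blue fluorogenic substrate 80 uM, 40 min room temperature, stopped and read Ex 365/Em 440 for AC50.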

[2] = AP1 Signaling Pathway (AID 357); conditions: ME-180 AP-1-bla reporter, EGF-induced, beta-lactamase ratio, 5 h; at 7.69 µM (top of the series) unless noted;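 further: ME-180 reporter cells stimulated with EGF at its EC50 level; on the % scale 0 is the no-effect control and ±100 the full control effect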
Procedure, shortened: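 Read-out was the 460nm/530nm emission ratio (excitation 405nm) after CCF4 loading for 2.5 hours at room temperature. Cells carried an AP-1-driven beta-lactamase reporter, were stimulated with EC50 EGF plus compound for 5 hours, and AC50 values came from titrations.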

[3] = NFAT Signaling Pathway (AID 444); conditions: Jurkat NFAT-bla M1, carbachol, beta-lactamase ratio, 5 h; at 7.69 µM (top of the series) unless noted;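 further: carbachol stimulus at about its EC50 of 1 µM final; on the % scale 0 is the no-effect control and ±100 the full control effect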
Procedure, shortened: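 Read-out: CCF4 FRET ratio (460 nm/530 nm) after 1 h RT dye loading, used for %activity and AC50 from titration series. Cells: Jurkat NFAT-β-lactamase/M1 line, treated with compound plus 1 uM carbachol for 5 h, 37 °C.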

[4] = Stat Signaling Pathway (AID 446); conditions: ME-180 SIE beta-lactamase reporter, IL-6 stimulated, 5 h; at 7.69 µM (top of the series) unless noted;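 further: ME-180 cervical cancer cells given 40 pM IL-6 alongside compound; SIE-controlled beta-lactamase reporter measured as 460/530 nm FRET emission ratio; on the % scale 0 is the no-effect control and ±100 the full control effect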
Procedure, shortened: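 Screening format detects activators and inhibitors alike: ME-180 SIE-bla cells stimulated at 40 pM IL-6 for 5 hrs with compound, then dual-emission beta-lactamase read at 405 nm excitation.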

[5] = molecular target: Glucocorticoid receptor (Homo sapiens) (UniProt P04150); experiment: GR-GFP Redistribution (AID 450;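 active means compounds whose dose series gives a full or clear partial fitted curve of increased nuclear translocation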; further: potency means the concentration at half of the fitted maximal effect); conditions: U2OS GR-GFP nuclear translocation, laser cytometry, 2 h
[6] = molecular target: Glucocorticoid receptor (Homo sapiens) (UniProt P04150); experiment: GR-EFC Redistribution (AID 451; calls by dose curve; further: potency means the concentration at half of the fitted maximal effect); conditions: CHO-K1 GR-EFC translocation, beta-gal luminescence, 2 h
Procedure, shortened: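 Translocation of GR-ED fusion to nuclear EA restores b-gal, read by luminescence after 1 h room-temperature detection. Engineered CHO-K1 biosensor cells, 1,000/well, exposed 2 h at 37 C to titrations up to 46 uM final.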

[7] = molecular target: Mitogen-activated protein kinase 10 (Mus musculus) (UniProt Q61831); experiment: JNK3 AlphaScreen Assay (AID 530); conditions: JNK3 lysate, c-Jun phosphorylation; series mostly up to 11.4 µM;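 further: kinase came from lysate of stimulated human HepG2 cells; signal reports phosphorylation of biotinylated GST-cJun 1-79 at Ser73 with 10 µM ATP; on the % scale 0 is the no-effect control and ±100 the full control effect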
Procedure, shortened: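 Room-temperature AlphaScreen kinase assay; pre-activated HepG2 lysate as JNK3 source, biotin-GST-cJun(1-79) substrate, 10 uM ATP, compound 15 min preincubation.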

[8] = molecular target: 3',5'-cyclic-AMP phosphodiesterase 4B (Homo sapiens) (UniProt Q07343); experiment: qHTS Assay for Inhibitors of PDE-IV (AID 607; active means well fitted activation curve with a large enough effect in the main read-out, with a control signal flat, not every such curve was filed as active; further: % of control where 0% means no effect); conditions: HEK293 ACTOne CNG channel cells, membrane potential fluorescence; series mostly up to 22.9 µM
Procedure, shortened: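 The readout is membrane depolarisation from a cAMP-sensing CNG channel, detected with a potential dye at ex 535/em 590. Cells were HEK293-derived (endogenous PDE-IV) at 1000 cells/well, titrated up to 22.9 uM final.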

Lysosomal acid glucosylceramidase (Homo sapiens), sequence (P04062 whole entry, looked up): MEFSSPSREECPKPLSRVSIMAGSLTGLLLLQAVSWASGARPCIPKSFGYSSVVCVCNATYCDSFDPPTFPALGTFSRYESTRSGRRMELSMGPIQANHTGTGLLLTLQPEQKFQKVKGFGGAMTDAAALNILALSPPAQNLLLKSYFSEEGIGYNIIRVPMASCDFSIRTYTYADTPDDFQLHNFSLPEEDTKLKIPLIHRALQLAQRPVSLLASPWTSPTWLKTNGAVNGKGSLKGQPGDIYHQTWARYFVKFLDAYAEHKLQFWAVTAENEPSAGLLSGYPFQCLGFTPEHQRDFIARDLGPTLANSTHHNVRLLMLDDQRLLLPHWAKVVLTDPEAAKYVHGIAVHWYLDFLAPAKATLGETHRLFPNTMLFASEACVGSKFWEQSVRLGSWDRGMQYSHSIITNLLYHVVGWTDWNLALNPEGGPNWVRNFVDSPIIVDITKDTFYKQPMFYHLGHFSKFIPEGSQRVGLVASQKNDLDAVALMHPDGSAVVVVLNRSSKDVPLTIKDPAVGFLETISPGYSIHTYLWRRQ
3',5'-cyclic-AMP phosphodiesterase 4B (Homo sapiens), sequence (Q07343 whole entry, looked up): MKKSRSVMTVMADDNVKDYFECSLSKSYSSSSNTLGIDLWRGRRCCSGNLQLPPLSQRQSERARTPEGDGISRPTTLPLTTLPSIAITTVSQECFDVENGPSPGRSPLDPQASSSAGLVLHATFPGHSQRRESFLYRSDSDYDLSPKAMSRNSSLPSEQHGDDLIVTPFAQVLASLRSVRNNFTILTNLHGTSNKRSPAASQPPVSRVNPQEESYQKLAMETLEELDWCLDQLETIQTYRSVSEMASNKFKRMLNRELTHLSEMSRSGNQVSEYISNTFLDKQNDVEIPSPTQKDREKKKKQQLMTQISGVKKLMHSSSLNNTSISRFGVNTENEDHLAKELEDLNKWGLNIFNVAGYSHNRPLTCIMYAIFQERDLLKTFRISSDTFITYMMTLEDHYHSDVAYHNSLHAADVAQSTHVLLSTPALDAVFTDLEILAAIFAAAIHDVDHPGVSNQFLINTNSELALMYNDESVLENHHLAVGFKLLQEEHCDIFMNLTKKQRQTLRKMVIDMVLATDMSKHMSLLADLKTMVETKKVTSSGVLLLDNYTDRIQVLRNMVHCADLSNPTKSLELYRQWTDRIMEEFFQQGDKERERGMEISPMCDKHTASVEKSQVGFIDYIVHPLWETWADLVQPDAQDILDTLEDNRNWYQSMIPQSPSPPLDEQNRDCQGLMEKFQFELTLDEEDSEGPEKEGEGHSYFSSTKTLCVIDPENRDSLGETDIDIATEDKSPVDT
Glucocorticoid receptor (Homo sapiens), sequence (P04150 whole entry, looked up, the tested form may be a part): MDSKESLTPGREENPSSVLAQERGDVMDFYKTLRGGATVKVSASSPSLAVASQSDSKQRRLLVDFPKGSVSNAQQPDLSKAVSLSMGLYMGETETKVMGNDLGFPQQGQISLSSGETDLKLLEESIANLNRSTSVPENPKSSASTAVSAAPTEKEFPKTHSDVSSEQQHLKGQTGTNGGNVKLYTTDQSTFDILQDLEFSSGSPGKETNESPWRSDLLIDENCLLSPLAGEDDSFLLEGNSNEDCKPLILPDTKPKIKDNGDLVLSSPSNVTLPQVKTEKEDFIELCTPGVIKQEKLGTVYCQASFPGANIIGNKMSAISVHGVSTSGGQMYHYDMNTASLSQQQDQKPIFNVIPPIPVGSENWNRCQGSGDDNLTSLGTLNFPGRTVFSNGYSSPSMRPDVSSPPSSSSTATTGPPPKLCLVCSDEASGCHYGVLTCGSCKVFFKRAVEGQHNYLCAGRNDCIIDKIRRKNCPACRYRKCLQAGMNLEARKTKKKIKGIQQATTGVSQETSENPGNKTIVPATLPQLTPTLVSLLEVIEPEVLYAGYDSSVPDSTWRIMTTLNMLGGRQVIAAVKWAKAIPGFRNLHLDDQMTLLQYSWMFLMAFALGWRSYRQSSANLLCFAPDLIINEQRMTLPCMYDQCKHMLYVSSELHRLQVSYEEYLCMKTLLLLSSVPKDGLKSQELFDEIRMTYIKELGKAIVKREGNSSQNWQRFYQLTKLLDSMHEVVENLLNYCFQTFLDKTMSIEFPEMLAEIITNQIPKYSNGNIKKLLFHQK

COCCn1c(=O)cnc2cnc(N3CCNCC3)nc21
inactive: Potency [1] > 11.4 µM | activity change, negative = inhibition [2] -9.65% | activity change, negative = inhibition [3] -7.03% | activity, negative = inhibition [4] -2.85% | Potency [5] > 9.22 µM | Potency [6] > 46 µM | Potency [7] | Potency [8]

NCCSc1nc(-c2ccccc2)c(-c2ccccc2)o1
inactive: Potency [1] > 11.4 µM | activity change, negative = inhibition [2] 2.27% | activity change, negative = inhibition [3] -4.41% | activity, negative = inhibition [4] -3.16% | Potency [5] > 46 µM | Potency [6] > 9.22 µM | Potency [7] | Potency [8]

O=C(O)CSc1ccc([N+](=O)[O-])cc1[N+](=O)[O-]
inactive: Potency [1] > 11.4 µM | activity change, negative = inhibition [2] 10.9% | activity change, negative = inhibition [3] -3.03% | activity, negative = inhibition [4] 9.83% | Potency [5] > 46 µM | Potency [6] > 9.22 µM | Potency [7] | Potency [8]

O=C1c2ccccc2C(=O)N1C1(C(=O)NC2(C(=O)O)CCCC2)CCCC1
inactive: Potency [1] > 11.4 µM | activity change, negative = inhibition [2] 0.0237% | activity change, negative = inhibition [3] 10.1% | activity, negative = inhibition [4] 0.797% | Potency [5] > 46 µM | Potency [6] > 9.22 µM | Potency [7] | Potency [8]

C(=Nc1ccc2c(c1)Cc1ccccc1-2)c1ccccn1
inactive: Potency [1] > 11.4 µM | activity change, negative = inhibition [2] -0.541% | activity change, negative = inhibition [3] 1.45% | activity, negative = inhibition [4] 0.131% | Potency [5] > 46 µM | Potency [6] > 9.22 µM | Potency [7] | Potency [8]

CC(C)(SCc1ccccc1)[C@H](N)C(=O)O
inactive: Potency [1] > 11.4 µM | activity change, negative = inhibition [2] 0.115% | activity change, negative = inhibition [3] 12.4% | activity, negative = inhibition [4] 5.95% | Potency [5] > 46 µM | Potency [6] > 9.22 µM | Potency [7] | Potency [8]

NC(=O)/N=C(\N)NC(=O)c1ccccc1
inactive: Potency [1] > 11.4 µM | activity change, negative = inhibition [2] -2.56% | activity change, negative = inhibition [3] 8.99% | activity, negative = inhibition [4] 2.37% | Potency [5] > 46 µM | Potency [6] > 9.22 µM | Potency [7] | Potency [8]

CC1=NNC(=S)NCCCN2CCN(CCCNC(=S)NN=C(C)C=NNC(=S)NCCCN3CCN(CCCNC(=S)NN=C1)CC3)CC2
inactive: Potency [1] > 11.4 µM | activity change, negative = inhibition [2] 4.7% | activity change, negative = inhibition [3] 5.96% | activity, negative = inhibition [4] -0.247% | Potency [5] > 46 µM | Potency [6] > 9.22 µM | Potency [7] | Potency [8]

C[C@@H](SCc1ccccc1)C(=O)O
inactive: Potency [1] > 11.4 µM | activity change, negative = inhibition [2] -4.75% | activity change, negative = inhibition [3] 12.1% | activity, negative = inhibition [4] -3.81% | Potency [5] > 46 µM | Potency [6] > 9.22 µM | Potency [7] | Potency [8]

N=C(N)c1ccc(/C=C\c2ccc(C(=N)N)cc2)cc1
inactive: Potency [1] > 11.4 µM | activity change, negative = inhibition [2] 0.27% | activity change, negative = inhibition [3] -7.18% | activity, negative = inhibition [4] 7.39% | Potency [5] > 46 µM | Potency [6] > 9.22 µM | Potency [7] | Potency [8]

NS(=O)(=O)c1ccc(NC2(C(=O)O)CCCC2)cc1
inactive: Potency [1] > 11.4 µM | activity change, negative = inhibition [2] -4.84% | activity change, negative = inhibition [3] 2.12% | activity, negative = inhibition [4] 11.8% | Potency [5] > 46 µM | Potency [6] > 9.22 µM | Potency [7] | Potency [8]

OC(Cc1cccnc1)(c1ccccc1)c1ccccc1
inactive: Potency [1] > 11.4 µM | activity change, negative = inhibition [2] 5.37% | activity change, negative = inhibition [3] -25.6% | activity, negative = inhibition [4] -5.74% | Potency [5] > 46 µM | Potency [6] > 9.22 µM | Potency [7] | Potency [8]

Nc1nc2c(c(=O)[nH]1)CN(CCCN1CCOCC1)CN2
inactive: Potency [1] > 11.4 µM | activity change, negative = inhibition [2] 1.77% | activity change, negative = inhibition [3] 5.13% | activity, negative = inhibition [4] 12.2% | Potency [5] > 46 µM | Potency [6] > 9.22 µM | Potency [7] | Potency [8]

CN(C)Cc1cc(C(=O)O)cc(CN(C)C)c1O
inactive: Potency [1] > 11.4 µM | activity change, negative = inhibition [2] 4.91% | activity change, negative = inhibition [3] 3.37% | activity, negative = inhibition [4] -1.77% | Potency [5] > 46 µM | Potency [6] > 9.22 µM | Potency [7] | Potency [8]

N#CCCn1c(=O)c(-c2ccccc2)nc2cnc(Oc3ccccc3)nc21
inactive: Potency [1] > 11.4 µM | activity change, negative = inhibition [2] -22.6% | activity change, negative = inhibition [3] -4.58% | activity, negative = inhibition [4] 2.8% | Potency [5] > 9.22 µM | Potency [6] > 46 µM | Potency [7] | Potency [8]

CC(=O)Nc1cc(CN2CCCCC2)c(O)c2ncccc12
inactive: Potency [1] > 11.4 µM | activity change, negative = inhibition [2] 4.21% | activity change, negative = inhibition [3] -27.8% | activity, negative = inhibition [4] 6.71% | Potency [5] > 46 µM | Potency [6] > 9.22 µM | Potency [7] | Potency [8]
